# G9a block – blocks human histone lysine methyltransferase G9a | G9a H3K9 monomethylation, AlphaScreen, 2 h | Potency, µM (highest dose often 102 µM), hits mostly inhibitors | Q96KQ7 | AID 504332 | 8.8% of 350,000 active; note: nearly all actives have a fitted effect of over 75% in size
#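 Signal arises when biotinylated H3K9 peptide, once monomethylated, bridges streptavidin donor and antibody-captured acceptor beads. Enzyme at 20 nM was preincubated 15 min with test compounds; peptide 500 nM and SAM 20 uM then reacted for 2 h.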
# Six1-Eya2 inh – blocks human Six1 binding to Eya2 | Q15475+O00167 | AlphaScreen GST-Six1/His-Eya2 binding, biochemical; hits give low values | activity change, % (no concentration beside the values) | 0.56% of 360,000 active | AID 651725; in the data active = activity change below about -65%; inconclusive = mostly about -30% to -63%
#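 AlphaScreen with GST-Six1 and His-Eya2 (5X mix: 250 nM and 500 nM), glutathione donor and nickel acceptor beads; buffer 50 mM Tris pH 8.0, 300 mM NaCl, 1 mM TCEP; 1 h at 37 C in the dark.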
# JMJD2A Tudor – inhibitors of human JMJD2A Tudor domain | 4.4% of 390,000 active | AlphaScreen JMJD2A-Tudor / H3K4me3 peptide binding | O75164 | Potency, µM (titrated, usually from 114 µM), hits mostly inhibitors | AID 504339; note: nearly all actives have a fitted effect of over 50% in size
# BAZ2B block – inhibitors of human BAZ2B bromodomain; AID 504333; AlphaScreen BAZ2B-H3K14Ac peptide displacement; Q9UIF8; Potency, µM (series often up to 114 µM), actives largely listed as inhibitors; 4.4% of 360,000 active; note: nearly all actives have a fitted effect of over 60% in size
#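 AlphaScreen luminescence quantifies BAZ2B engagement of H3K14Ac peptide; the protein and biotinylated peptide are both at 50 nM final, buffer PBS pH 7.4 with 0.01% Tween-20, all steps at room temperature.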
# CtBP-E1A blk – inhibitors of CtBP/E1A interaction; AlphaScreen GST-E1A/His-CtBP binding, 1536-well; hits give low values; activity change, % (test concentration not listed); 0.49% of 340,000 active; AID 651724; in the data active = activity change below about -65%; inconclusive = mostly about -30% to -63%
#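 Homogeneous bead-based format: GST-tagged E1A captured on glutathione donor beads, His-tagged CtBP on nickel acceptor beads; compounds precede bead addition by 2 h at 37 °C.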
# HP1b chromo inh – inhibitors of HP1-beta chromodomain binding to methylated histone tails; P83916; AlphaScreen HP1-beta / biotin-H3K9me3 peptide binding; Potency, µM (doses to about 114 µM), actives largely listed as inhibitors; 0.56% of 390,000 active; AID 540317; note: nearly all actives have a fitted effect of over 70% in size
#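 HP1-beta protein (50 nM final) preincubated 30 min at room temperature with biotinylated H3(1-18)K9me3 peptide (50 nM) in PBS pH 7.4, 0.01% Tween-20, then compound added for 30 min. AlphaScreen streptavidin donor/nickel chelate acceptor beads (10 ug/mL final), 30 min dark, luminescence read.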
# Hits are given with their value; n = inactive; u = inconclusive; x = not tested or not shown; ! = not active in a repeat; [ ] = remark or other dose. A selection: hits, their analogues and other compounds. The true share with any hit is near 10%. Unless noted, calls come from the whole dose curve; as a rule, active = well fitted inhibition curve with a large enough effect; inconclusive = small, poorly fitted or top-dose-only effect; inactive = no such curve, though single readings can be large or run the other way.
SMILES,G9a block,Six1-Eya2 inh,JMJD2A Tudor,BAZ2B block,CtBP-E1A blk,HP1b chromo inh
CC1(C)NCCN2C(=O)CSC21 (centres undefined),79µM,n,n,n,n,n
CN1C(=O)NC(=O)C2(Cc3ccccc3N3CCOCC32)C1=O (centres undefined),n,n,n,n,n,n
c1cnc(N2CC[C@@]3(CCCNC3)C2)nc1,n[12.7 µM],x,x,x,x,x
CCOc1ccccc1-n1c(O)c(C=Nc2ccc(N(CC)CC)cc2)c(=O)[nH]c1=O,50.1µM,n,u,u,n,n
CC[C@H](C)/C=C(C)/C=C/C1=CC2=C(Cl)C(=O)[C@](C)(OC(C)=O)C(=O)C2=CO1,x,n,79µM,x,n,u
Cc1cc(OC(C)C(=O)NCc2ccncc2)c2c3c(c(=O)oc2c1)CCC3 (centres undefined),n,n,n,n,n,n
O=C1CC(=O)N(c2cccc(Br)c2)C(=O)N1,56µM,n,u,n,n,n
COc1ccc(N2CC(C(=O)NCc3ccco3)CC2=O)cc1 (centres undefined),17.8µM,n,u,n,n,n
CCN(CC)CCN=Cc1c(O)n(CCC2=CCCCC2)c(=O)[nH]c1=O,n[12.7 µM],n,n,n,n,n
CC(C)N1C(=O)/C(=C/C=C/c2ccco2)C(=O)N(Cc2ccco2)C1=O,x,u,14µM,35µM,n,28µM
Cc1c(Cl)cccc1N1C(=O)NC(=O)/C(=C\c2cc(C)n(-c3cccc(C(=O)O)c3C)c2C)C1=O,x,n,n,u,n,n
COc1cc(Cn2c(=O)oc3ccc(C)cc32)ccc1OC(C)C,n,n,n,n,n,n
C[N+]1(CC(COCc2ccccc2)OC(=O)Cc2ccccc2)CCOCC1 (centres undefined),8.91µM,n,u,n,n,n
CCN1CCN(Cc2ccc(OC(F)(F)F)cc2)CC1,n[12.7 µM],n,n,n,n,n
CCOC(=O)c1cc2c(cn1)[C@@H](CCO)NC2,x,u,44.7µM,x,n,n
CCN1C(=O)C(=C/C=C/c2ccco2)C(=O)N(CC)C1=S,13µM,u,50µM,45µM,n,u
CCCOP(=O)(c1ccc(N(C)C)cc1)C(O)c1ccc(Cl)cc1Cl (centres undefined),n,n,u,n,n,n
Cc1cccc(-n2nc(C)c(C(=O)N3CCN(c4ccccc4)CC3)c2-n2cccc2)c1,n,x,u,u,x,n
CCOc1ccc(CCNC(=O)c2cc3c(-c4cccc(OC)c4)nn(C)c3s2)cc1OCC,u,x,n,x,x,n
COCCN1C(=O)NC(=O)/C(=C\c2ccc(F)cc2)C1=O,u,n,n,n,n,n
CN(C)c1cccc2c(C#N)ccc(N(C)C)c12,44.7µM,n,u,n,n,u
O=C1NC(=O)N(Cc2ccc(F)cc2)C(=O)/C1=C\c1ccoc1,40µM,n,79µM,50µM,n,u
CC1=C[C@@H]2c3cccc4[nH]cc(c34)C[C@H]2N(C)C1,44.7µM,u,n,n,n,n
CC(C)c1ccc(C(O)P(=O)(OCc2ccccc2)c2ccc(N(C)C)cc2)cc1 (centres undefined),n,n,u,u,n,n
O=C1N=NC2=C1c1c3ccccc3c(O)n1CC2,n,n,n,n,n,u
SMILES,G9a block,Six1-Eya2 inh,JMJD2A Tudor,BAZ2B block,CtBP-E1A blk,HP1b chromo inh
CC(C)C[C@H]1CN([C@@H](CC(C)C)CN2CCCC2CN2C(=S)NC[C@@H]2Cc2ccc(O)cc2)C(=S)N1CC1CCCCCC1 (some centres undefined),x,n,u,x,n,n
CC1CCc2cc(F)cc3c(=O)c(C(=O)O)cn1c23 (centres undefined),8.9µM,n,u,56µM,n,n
COc1cccc(CNCCc2ccc(F)cc2)c1,n,n,u,40µM,x,n
Cc1ccc(S(=O)(=O)N(CC(=O)NCCSc2ccc(Cl)cc2)c2ccccc2C)cc1,n,x,n,n,x,n
CCCCCSc1cc(OC)c(CCNC)cc1OC,u,u,u,u,n,n
Cc1cc(C=C2C(=O)N(C)C(=O)N(C)C2=O)c(C)n1-c1ccccc1,7.94µM,n,n,n,n,n
